Screening data as filed in PubChem BioAssay.
D2 ag-1 = activates the human D2 dopamine receptor; P14416; hit rate 0.53% among 340,000; activation, % at 2 µM; HEK293 T-REx D2 cells, calcium flux agonist mode;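 active = activation over 3 SD above normal in the single-dose calcium agonist read, cut at about 30% in these data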; note: 0% is about no effect
Target sequence (P14416 whole entry, looked up): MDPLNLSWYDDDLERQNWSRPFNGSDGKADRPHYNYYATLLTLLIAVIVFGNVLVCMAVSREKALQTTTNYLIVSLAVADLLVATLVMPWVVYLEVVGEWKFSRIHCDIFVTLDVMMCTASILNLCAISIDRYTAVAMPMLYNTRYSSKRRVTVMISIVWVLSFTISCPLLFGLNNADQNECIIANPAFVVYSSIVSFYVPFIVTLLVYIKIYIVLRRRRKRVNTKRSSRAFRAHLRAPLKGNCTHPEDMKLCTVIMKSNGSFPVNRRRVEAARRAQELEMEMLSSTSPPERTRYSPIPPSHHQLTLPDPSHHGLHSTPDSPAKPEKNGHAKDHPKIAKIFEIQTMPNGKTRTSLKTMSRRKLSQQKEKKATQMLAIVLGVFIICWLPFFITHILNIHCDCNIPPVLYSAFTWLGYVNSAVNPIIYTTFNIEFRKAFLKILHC
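HEK293 Trex D2 cells, tetracycline-induced, o/n 30 C 5% CO2; no-wash Ca dye, RT 30–90 min; 10-cycle baseline, 23 nl cpd added, kinetic Ca read 180 s; agonist hits = positive Ca response.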
D2 PAM-1 = potentiates the human D2 dopamine receptor allosterically | DiscoveRx D2 beta-arrestin cells, luminescence, 90 min; 100% = 57 uM dopamine signal | AID 624464 | potentiation, % (no concentration beside the values) | hit rate 0.23% among 360,000; in the data active = potentiation above about 50%; inconclusive = mostly about 30% to 49%
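D2 cells co-treated with compound plus 50 nM dopamine (EC20) for 90 min at 37 deg C to detect potentiation. Beta-arrestin recruitment was read as enzyme-fragment luminescence after 1 h at ambient temperature. Full response was set by 57 uM dopamine.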
D2 ag-2 = human D2 receptor agonism in beta-arrestin assay; activation, % (concentration not given with the values); hit rate 0.084% among 360,000; AID 624465; P14416; DiscoveRx PathHunter D2 beta-arrestin, luminescence, 90 min; 100% = 57 uM dopamine signal; in the data active = activation above about 40%; inconclusive = between about 15% and that limit
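Agonist mode: compounds alone added to overnight-plated D2 PathHunter cells for 90 min at 37 C, with 57 uM final dopamine (EC100) defining full response. Beta-arrestin recruitment detected by chemiluminescent reagent, read after 1 h at ambient temperature.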
D2 PAM-2 = positively modulates the human D2 dopamine receptor allosterically | P14416 | HEK293 T-REx D2, calcium flux, EC20 dopamine potentiation | potentiation, % at 10 µM | hit rate 0.34% among 340,000 | AID 485347;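 active = potentiation over 3 SD above the plate norm, cut at about 30% in these data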; note: 0% is about no effect
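Tetracycline-induced Hek293 Trex D2 cells, force-coupled to calcium, loaded with no-wash calcium dye. Compound added with 180 s kinetic read for agonism, then EC20 dopamine and a further 180 s read for potentiation.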
D2 antagonist = D2 dopamine receptor (human) antagonism; P14416; HEK293 TREx D2 cells, calcium flux, dopamine EC80; AID 485344; inhibition, % at 10 µM; hit rate 2% among 340,000; in the data active = inhibition above about 30%; inactive = below that, where a call was filed; note: 0% is about no effect
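In this primary screen, negative modulation is detected by tracking calcium flux after an EC80 dopamine challenge in inducible HEK293 T-REx D2 cells preexposed to test compound for 180 s.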
Numbers without * were called inactive; ? = inconclusive; . = not tested or not shown; ! = repeats disagree. The list is not random: actives were taken first. Their share in the collection is about 2.4%.

SMILES	D2 ag-1	D2 PAM-1	D2 ag-2	D2 PAM-2	D2 antagonist
CSCCCN1CCC(n2nccc2NC(=O)CCCc2ccccc2)CC1	0	-28	-2	-11	11
CCOC(=O)N/N=C/c1cc(OC)c(O)c(OC)c1	0	-10	4	-7	-15
Cc1cc2nc(-c3cccc(NC(=O)C(C)C)c3C)oc2cc1C	0	.	.	-3	.
CCCc1nn2c(=O)cc(COC(=O)c3ccccc3NC(=O)c3ccc(OCC)cc3)nc2s1	-4	.	.	1	.
Cc1c(NC(=O)c2ccc(-c3ccccc3)cc2)cccc1C(=O)O	.	5	0	.	.
CN(C)S(=O)(=O)c1ccc(NC(=O)C2CC(=O)N(Cc3ccccc3)C2)cc1 (stereo not drawn)	0	-6	-1	31*	-10
CN(CC(O)CN1CCOCC1)S(=O)(=O)O (stereo not drawn)	1	-5	-2	4	34*!
CCCN1C2CCCC1CC(NC(=O)c1ccccc1)C2 (stereo not drawn)	3	-22	0	-8	30*
CCOc1cccc(N2C(=O)CC(NNC(=O)c3ccc(Br)o3)C2=O)c1 (stereo not drawn)	-1	-6	-2	10	38*
Cc1cc(NS(=O)(=O)c2ccc(NC(=O)c3ccccc3F)cc2)no1	.	-4	-5	.	.
Cc1onc(-c2ccccc2)c1C(=O)NNC(=O)c1ccccc1	0	0	-6	14	2
O=C(CSCc1ccc(Cl)cc1Cl)Nc1ccc(O)cc1C(=O)O	3	59*	12	3	21
COc1ccc(-n2c(Cc3cccn3C)nnc2SCC(=O)N2CCC(C)CC2)cc1	-1	-1	-3	-6	-13
CCN(CC)CCNC(=O)c1ccc(NC(=O)c2c(C)nn(-c3ccc(F)cc3)c2Cl)cc1	0	-16	-3	-12	41*
COCCn1c(C)cc(O)c(C(c2ccccc2F)N2CCN(c3ccccc3)CC2)c1=O (stereo not drawn)	24	.	.	-2	.
Cc1nn(CC(=O)Nc2ccc(Br)cc2F)c(=O)c2cccn12	0	2	-4	-6	47*
CC(C)CNC(=O)COC(=O)c1ccc([N+](=O)[O-])cc1Cl	-1	57*	3	0	-6
CSc1cccc(NC(=O)CN(c2cccc(C)c2)S(C)(=O)=O)c1	1	-9	0	-9	30*
O=C(c1cc2ccccc2o1)N1CCOCC1	0	-16	-3	-13	2
Cc1ccccc1Cn1c(SCc2ccc(C(=O)NCCc3ccccc3)cc2)nc2ccncc21	3	.	.	5	.
COc1cccc2cc(C(C)N(CCCN3CCOCC3)C(=S)Nc3cccc(C)c3)oc12 (stereo not drawn)	-1	-16	-6	-13	14
COc1cc(C2Nc3cc(C)c(C)cc3NC3=C2C(=O)CC(C)(C)C3)ccc1OC(C)=O (stereo not drawn)	0	-6	4	17	3
Cc1cccc(Cn2c(=O)n(CCCC(=O)NCc3ccccc3Cl)c(=O)c3ccccc32)c1	0	.	.	3	.
C=CCN1CCN(C(=O)CCc2ccccc2)CC1	-1	-13	0	-4	1
O=C1C2CCCN2C(c2cccc(Br)c2)N1c1ccc(F)cc1 (stereo not drawn)	-1	-2	0	-6	38*
SMILES	D2 ag-1	D2 PAM-1	D2 ag-2	D2 PAM-2	D2 antagonist
COc1ccc(CCN(C)CC(O)COc2ccc(C(C)=O)cc2OC)cc1OC (stereo not drawn)	0	-8	-2	2	36*
COC(=O)Nc1ccc(S(=O)(=O)N2CCCC(C(=O)Nc3cccnc3)C2)cc1 (stereo not drawn)	-1	-10	1	7	43*
COc1ccc2oc(C)c(C(=O)NN)c2c1	0	1	2	7	10
CCCCNC(=O)c1ccc2c(c1)NC(=O)C(CS(=O)(=O)Cc1cccc(C)c1)N2 (stereo not drawn)	5	.	.	2	.
Cc1cc(Nc2ccc(F)cc2)nc(-n2nc(C)cc2C)n1	0	.	.	0	.
CN(C)CC1C2CCC(C2)C1O (stereo not drawn)	.	-4	-3	.	.
c1ccc(OCCN2CCN(C(c3ccccc3)c3ccccc3)CC2)cc1	1	-2	-1	-16	46*
CCN(CC)c1nc2ccccc2nc1C(=O)Nc1cc(OC)c(OC)c(OC)c1	0	.	.	.	.
Cc1ccc(CNC(=O)CN(C2CCCCC2)S(C)(=O)=O)cc1	0	-7	-4	-6	3
COc1ccccc1NC(=O)N1CCN(C)CC1	1	-4	1	-11	-1
O=C(O)CCc1ccc(-c2cccs2)n1CCC(=O)O	1	10	-4	8	-1
O=C(NC1CCN(C(=O)NCc2ccccc2)CC1)c1cccc(F)c1	1	-3	-3	.	2
COC(=O)c1[nH]c2cccc(OC)c2c1NC(=O)CCN1CCN(c2cccc(Cl)c2)CC1	0	.	.	-22	38*
COc1ccccc1C(=O)NC1(C(F)(F)F)C(=O)Nc2c1c(=O)[nH]c(=O)n2CCc1ccccc1 (stereo not drawn)	0	.	.	16	.
COc1ccc(OC(=O)c2cnc3n(c2=O)CCS3)cc1	1	-15	-2	-3	14
Cc1occc1-c1nnc(-c2cc([N+](=O)[O-])cc([N+](=O)[O-])c2)o1	0	66*	?	6	1
Cc1ccccc1NC(=S)NC1CCN(Cc2ccccc2)CC1	0	-39	-1	-27	78*
O=C(Nc1ccccc1C(F)(F)F)c1cc(-c2cccc(O)c2)on1	1	-7	0	-10	-15
CCOC(=O)C(NC(=O)c1ccccc1)=C1C=C(C)OC(C)=C1	0	-3	-1	30*	12
O=C1CN(C(=O)c2cccc(Br)c2)C(c2ccccc2)c2cc(Cl)ccc2N1 (stereo not drawn)	1	.	.	-2	.
O=C(Nc1ncc(S(=O)(=O)c2ccc([N+](=O)[O-])cc2)s1)c1ccc2ccccc2c1	.	73*	14	.	.
CCc1ccccc1NC(=S)NC1CC2CCCC(C1)N2Cc1cccs1 (stereo not drawn)	-1	-19	-1	-23	72*
Cc1cccc(NC(=O)COC(=O)c2cccc3c2C(=O)c2ccccc2C3=O)c1C	0	90*	?	-1	-15
CCOC(=O)c1c(NC(=O)OC)sc(C(=O)N(C)C)c1C	0	14	4	-5	69*
